The whole screen tested about 20,000 compounds, of which about 25 (0.1%) were called active. This is one part of a sample in which actives are shown more often than they occur. Unmarked numbers belong to inactive results. No stated cut-off is given here; in the data, active means % bound below about 75%; inactive means the rest.
target: Nucleoprotein (Rift valley fever virus (strain ZH-548 M12)) (UniProt P21700); assay: inhibitors of RVFV nucleoprotein–RNA binding, primary screen, biochemical, fluorescence polarization (AID 651828); conditions: RVFV N-RNA binding, hits give low values, concentration not given here
Sequence (P21700 whole entry, looked up): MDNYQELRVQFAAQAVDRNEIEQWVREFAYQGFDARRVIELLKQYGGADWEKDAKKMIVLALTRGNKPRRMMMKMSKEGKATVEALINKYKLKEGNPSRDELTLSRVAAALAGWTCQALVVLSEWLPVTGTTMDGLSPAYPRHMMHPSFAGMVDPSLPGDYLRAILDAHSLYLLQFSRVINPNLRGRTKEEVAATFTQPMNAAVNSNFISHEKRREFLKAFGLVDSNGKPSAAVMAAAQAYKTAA

Row | Compound | % bound [%]
1 | O=C(O)c1cc(N=Cc2ccccc2)ccc1O | 108
2 | O=C(CN1CCSCC1)N/N=C/c1ccc(Br)cc1 | 101
3 | O=C(Nc1ccc(C(=O)N2CCCc3ccccc32)cc1)c1ccco1 | 95.2
4 | S=C(c1ccccn1)N1CCN(C(=S)c2ccccn2)CC1 | 96.1
5 | CCc1c(O)nc(SCc2ccccc2)n(C2CCCCC2)c1=O | 92.2
6 | COc1cccc(CNc2ccc3c(c2)ncn3C)c1 | 107
7 | COCC(=O)N1CCN(c2ccccn2)CC1 | 87.2
8 | O=S(=O)(NNc1ncnc2sccc12)c1ccc(Cl)cc1 | 97.8
9 | O=C(c1cccs1)c1coc2c1cc(O)c1ccccc12 | 94.6
10 | CC(c1ccccc1)n1c(SCc2nc(-c3ccc(C(C)(C)C)cc3)no2)n[nH]c1=O (centres undefined) | 95.1
11 | O=C(CS(=O)(=O)c1ccccc1)Nc1ccccc1O | 95.9
12 | COc1ccc(CCNC(=O)Nc2ccccc2C)cc1OC | 91.4
13 | CN(C)NS(=O)(=O)C1CCS(=O)(=O)C1 (centres undefined) | 93
14 | CCOC(=O)c1ccc(CC(=O)c2cc(CC)c(O)cc2O)o1 | 105
15 | NS(=O)(=O)c1ccc(NS(=O)(=O)/C=C/c2ccccc2)cc1 | 80.7
16 | CC(C)Sc1nnc(NC(=O)C(C)(C)C)s1 | 96.3
17 | COc1ccc(-c2cc(-c3nnc(N)o3)no2)cc1OC | 92.5
18 | OC1CCN(Cc2ccc[nH]2)CC1 | 95
19 | Cc1cc(NN)nc(-c2ccccc2O)n1 | 91.2
20 | O=C(CC(C(=O)O)n1cccn1)c1ccc(Br)cc1 (centres undefined) | 98.3
21 | CC(C)n1c(-c2ccncc2)n[nH]c1=S | 98.6
22 | c1ccc2c(c1)OC1OC2Oc2ccccc21 | 98.8
23 | Cc1ccc(-c2nn3c(C)nnc3c3ccccc23)cc1S(=O)(=O)N1CCCC1 | 93.1

Row | Compound | % bound [%]
24 | CC(C)NC(=O)C(C)Oc1ccc(S(N)(=O)=O)cc1 (centres undefined) | 96.3
25 | COc1cc(/C=C2/C(=N)N3N=C(c4ccccc4C)SC3=NC2=O)ccc1OC(=O)c1ccco1 | 91.3
26 | Cc1ccc2occ(CN3CCSCC3)c(=O)c2c1 | 100
27 | CN1CCC(N(C)C(=O)Nc2c[nH]c3ccccc23)CC1 | 96.9
28 | CCCC(=O)N1CCN(c2ccc(NC(=O)c3cccc(C)c3OC)cc2Cl)CC1 | 92.1
29 | Cc1ccc(C(=O)c2sc3[nH]c(=O)c(C(=O)O)cc3c2N)cc1 | 97.7
30 | COc1ccc(C2CC(=O)c3cnc(NCCN4CCOCC4)nc3C2)cc1 (centres undefined) | 89.7
31 | O=C(Nc1ccccn1)c1cc2c(s1)CCCC2 | 94.3
32 | O=C(CSc1ccc(-c2ccccc2)nn1)NCC1CCCO1 (centres undefined) | 91.3
33 | COc1ccc(-c2cc(-c3cccs3)n(-c3nc(C)cc(=O)[nH]3)n2)cc1 | 109
34 | NC(=O)c1cccc(NC(=O)C(F)(F)F)c1 | 108
35 | COC(=O)CSc1nnc2c3ccccc3n(CCc3ccccc3)c2n1 | 104
36 | Cc1ccc(NC(=O)Nc2c(C)noc2-c2ccc(C(F)(F)F)cc2)cc1 | 97.4
37 | O=C(c1cccc(N2C(=O)c3ccccc3C2=O)c1)N1CCOCC1 | 95
38 | CCc1ccc(NC(=O)C(CC)CC)cc1 | 97.6
39 | Cc1nc2cc3nc(-c4cccs4)cnc3cc2n1C | 115
40 | CCCCN=Cc1c(O)n(-c2ccc(Cl)cc2)c(=O)[nH]c1=O | 85.2
41 | N#CCCSc1nccn1Cc1ccccc1 | 106
42 | O=C(CC1CCCC1)NCc1cn2ccsc2n1 | 97.9
43 | O=C(c1ccc(Br)o1)n1cnc2ccccc21 | 104
44 | O=C(C1CCCN(S(=O)(=O)c2ccccc2)C1)N1CCN(c2ccc(F)cc2)CC1 (centres undefined) | 102
45 | Cc1cccc(NC(=O)c2ccccc2-c2nc(-c3ccccc3)no2)c1 | 89.8
46 | O=C(Nc1ccccc1)C1CCCN(S(=O)(=O)c2ccccc2)C1 (centres undefined) | 98.9

Row | Compound | % bound [%]
47 | CC1(C)C(=O)C2(C(=O)Nc3cccc(C(F)(F)F)c3)CCC1C2 (centres undefined) | 98.6
48 | C=CCc1ccc(OCC(=O)ONN)c(OC)c1 | 104
49 | COc1ccc(C(C)=CC(=O)C(C)(C)C)cc1 | 96.7
50 | COC(=O)C12CCC(C)(C(=O)O1)C2(C)C (centres undefined) | 90.1
51 | CC(C)=N/N=C1/NC(=O)C(CC(=O)Nc2cccc3ccccc23)S1 (centres undefined) | 96.1
52 | COc1ccc(C(=O)NCCc2cc3c(OC)ccc(OC)c3[nH]c2=O)cc1 | 97.1
53 | CC(Sc1nnc(-c2c[nH]c3ccccc23)n1C)c1ccccc1 (centres undefined) | 96.8
54 | COC(=O)c1ccc(CN2CCCC(C)C2)cc1 (centres undefined) | 100
55 | COc1ccc(NC(=O)COc2cccc3c2CCN(C)C3=O)cc1 | 90.3
56 | Cc1cc(C(=O)Nc2ccc(C(=O)N3CCOCC3)cc2)cs1 | 88.4
57 | Cc1onc(-c2ccccc2Cl)c1C(=O)N(Cc1nc(-c2ccccc2)no1)C(C)C | 89
58 | O=c1[nH]c(=S)[nH]c(O)c1C=NC12CC3CC(CC(C3)C1)C2 | 91.6
59 | O=S(=O)(NCCN1CCOCC1)c1ccc(I)cc1 | 94.4
60 | CNC(=S)N/N=C/c1cccnc1 | 96.3
61 | CCOC(=O)N1CCN(C(=O)CN(c2ccccc2)S(=O)(=O)c2ccc(F)cc2)CC1 | 93.7
62 | CSC(=S)Nc1ccc(C)cc1 | 92
63 | O=c1cc(-c2ccccc2)nc(SCc2ccccn2)[nH]1 | 93.4
64 | CC(C)NS(=O)(=O)c1ccc(NC(=O)C2CCCCC2)cc1 | 98
65 | Cc1cc(C)c2c(N)c(-c3n[nH]c(=S)n3C)sc2n1 | 98.2
66 | COC(=O)c1sc(-c2cccs2)cc1NS(=O)(=O)c1cn(C)cn1 | 98.3
67 | CNC(C)c1ccc(OC)c(OC)c1 (centres undefined) | 91
68 | O=C(Nc1c[nH]c2ccccc12)NC1CCCC1 | 94.2
69 | CS(=O)(=O)Cc1ccccc1 | 97.7

From PubChem BioAssay AID651828 (ICCB-Longwood Screening Facility, Harvard Medical School, 2012)
